Measurements taken from PubChem BioAssay (EPA / NIEHS).
Activity calls are given as the source filed them. How the source made its calls: active means hit-call score of the fitted dose curve at least 0.9, where 1 is the maximum; inactive means score below 0.9.

Legend:
[1] = read-out: TIMP metallopeptidase inhibitor 1 (TIMP1), TIMP1 (gene 7076); assay: BSK_hDFCGF_TIMP1: BioMAP Diversity Plus: hDFCGF Assay for TIMP metallopeptidase inhibitor 1 (TIMP1) Biomarker Activity (AID 2283062); conditions: primary human foreskin fibroblasts; actives raise or lower the signal
Procedure, shortened: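 TIMP-1 measured by ELISA 24 h after chemical dosing of primary human skin fibroblasts, with gain or loss fitted relative to DMSO. Parallel SRB staining (560 nm) monitored overt cytotoxicity.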

[2] = read-out: Monokine induced gamma interferon (MIG), CXCL9 (gene 4283); assay: BSK_hDFCGF_MIG: BioMAP Diversity Plus: hDFCGF Assay for Monokine induced gamma interferon (MIG) Biomarker Activity (AID 2283063); conditions: primary human foreskin fibroblasts; actives raise or lower the signal
Procedure, shortened: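 Human primary foreskin fibroblasts in the hDFCGF system, exposed to test chemical for 24 h; MIG measured by ELISA. Bidirectional curve fitting against DMSO negative control as activity baseline.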

[3] = read-out: Matrix Metallopeptidase 1 (MMP1), MMP1 (gene 4312); assay: BSK_hDFCGF_MMP1: BioMAP Diversity Plus: hDFCGF Assay for Matrix Metallopeptidase 1 (MMP1) Biomarker Activity (AID 2283064); conditions: primary human foreskin fibroblasts; actives raise or lower the signal
Procedure, shortened: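 Primary human foreskin fibroblasts in the hDFCGF system were dosed with test chemical, and MMP1 was measured by ELISA 24 h later. Values come from bidirectional curve fitting against the DMSO baseline.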

[4] = read-out: Vascular cell adhesion molecule 1 (VCAM1), VCAM1 (gene 7412); assay: BSK_hDFCGF_VCAM1: BioMAP Diversity Plus: hDFCGF Assay for Vascular cell adhesion molecule 1 (VCAM1) Biomarker Activity (AID 2283065); conditions: primary human foreskin fibroblasts; actives raise or lower the signal
Procedure, shortened: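 ELISA readout of VCAM-1 on human dermal fibroblast primary cultures, 24 h after chemical exposure. Gain or loss of signal fitted in both directions against DMSO baseline.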

[5] = read-out: Plasminogen activator inhibitor-1 (PAI1), SERPINE1 (gene 5054); assay: BSK_hDFCGF_PAI1: BioMAP Diversity Plus: hDFCGF Assay for Plasminogen activator inhibitor-1 (PAI1) Biomarker Activity (AID 2283066); conditions: primary human foreskin fibroblasts; actives raise or lower the signal
Procedure, shortened: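 PAI-1 levels, determined by ELISA, served as the endpoint in human foreskin fibroblast cultures exposed to compound for 24 h, with DMSO as baseline.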

[6] = read-out: Intercellular Adhesion Molecule 1 (ICAM1), ICAM1 (gene 3383); assay: BSK_KF3CT_ICAM1: BioMAP Diversity Plus: KF3CT Assay for Intercellular Adhesion Molecule 1 (ICAM1) Biomarker Activity (AID 2283067); conditions: primary human keratinocytes with fibroblasts; actives raise or lower the signal
Procedure, shortened: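 Cell-surface ICAM-1 was measured by ELISA 24 h after dosing primary human skin keratinocytes co-cultured with fibroblasts. Parallel SRB staining tracked overt cytotoxicity. Gain or loss of signal was fitted relative to DMSO.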

[7] = read-out: Interferon-gamma inducible Protein 10 (IP10), CXCL10 (gene 3627); assay: BSK_KF3CT_IP10: BioMAP Diversity Plus: KF3CT Assay for Interferon-gamma inducible Protein 10 (IP10) Biomarker Activity (AID 2283068); conditions: primary human keratinocytes with fibroblasts; actives raise or lower the signal
Procedure, shortened: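 Signal is secreted/surface IP-10 by ELISA in a human primary skin co-culture of keratinocytes and foreskin fibroblasts, taken 24 h post-dosing; DMSO served as negative control.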

[8] = BSK_KF3CT_SRB: Viability Assessment in the BioMAP Diversity Plus: KF3CT Assay (AID 2283069); conditions: primary human keratinocytes with fibroblasts;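 further: total protein by sulforhodamine B staining as a cytotoxicity measure; read 24 h after compound addition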
Procedure, shortened: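 Human primary keratinocyte plus foreskin fibroblast co-culture exposed to chemicals for 24 h. Total protein measured by 0.1% sulforhodamine B staining after 10% TCA fixation, read at 560 nm; bidirectional fitting versus DMSO baseline.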

[9] = read-out: Interleukin-1 alpha (IL1a), IL1A (gene 3552); assay: BSK_KF3CT_IL1a: BioMAP Diversity Plus: KF3CT Assay for Interleukin-1 alpha (IL1a) Biomarker Activity (AID 2283070); conditions: primary human keratinocytes with fibroblasts; actives raise or lower the signal
Procedure, shortened: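 Human keratinocyte plus foreskin fibroblast primary co-culture, sampled 24 h after chemical dosing. IL-1a measured by ELISA; responses fitted bidirectionally against DMSO baseline (negative control), so gain or loss of signal both count.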

[10] = read-out: Transforming growth factor beta 1 (TGFb1), TGFB1 (gene 7040); assay: BSK_KF3CT_TGFb1: BioMAP Diversity Plus: KF3CT Assay for Transforming growth factor beta 1 (TGFb1) Biomarker Activity (AID 2283072); conditions: primary human keratinocytes with fibroblasts; actives raise or lower the signal
Procedure, shortened: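 Signal changes in either direction, relative to DMSO, define activity here. TGF-b1 is read by ELISA from a human keratinocyte-fibroblast co-culture 24 h post-dose.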

[11] = read-out: C-C motif chemokine 2 (Homo sapiens) (UniProt P13500); assay: BSK_KF3CT_MCP1: BioMAP Diversity Plus: KF3CT Assay for Monocyte Chemoattractant Protein 1 (MCP1/CCL2) Biomarker Activity (AID 2283073); conditions: primary human keratinocytes with fibroblasts; actives raise or lower the signal
Procedure, shortened: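 ELISA read-out of MCP-1, 24 h post-dose, in primary human skin keratinocytes co-cultured with fibroblasts. Parallel SRB staining monitors cytotoxicity; changes fitted both directions relative to DMSO.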

[12] = read-out: Matrix Metallopeptidase 9 (MMP9), MMP9 (gene 4318); assay: BSK_KF3CT_MMP9: BioMAP Diversity Plus: KF3CT Assay for Matrix Metallopeptidase 9 (MMP9) Biomarker Activity (AID 2283074); conditions: primary human keratinocytes with fibroblasts; actives raise or lower the signal
Procedure, shortened: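 Keratinocyte plus foreskin fibroblast human primary skin co-culture was dosed with chemical and MMP-9 was quantified by ELISA 24 h later. Bidirectional curve fitting used DMSO as negative control and activity baseline.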

[13] = read-out: urokinase plasminogen activator (uPA), PLAU (gene 5328); assay: BSK_KF3CT_uPA: BioMAP Diversity Plus: KF3CT Assay for urokinase plasminogen activator (uPA) Biomarker Activity (AID 2283075); conditions: primary human keratinocytes with fibroblasts; actives raise or lower the signal
Procedure, shortened: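 Human keratinocyte plus foreskin fibroblast primary co-culture exposed to chemical for 24 h. uPA levels were quantified by ELISA, and activity was fitted bidirectionally against a DMSO negative-control baseline.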

CD40, CD40 (gene 958) = assay: BSK_LPS_CD40: BioMAP Diversity Plus: LPS Assay for CD40 Biomarker Activity (AID 2283076); conditions: primary human HUVEC with PBMC; actives raise or lower the signal
Procedure, shortened: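 In the LPS system of human endothelial cells with peripheral blood mononuclear cells, CD40 levels were read by ELISA 24 h post-treatment. Signal changes in either direction were fitted against the DMSO baseline, with parallel SRB protein staining.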

[14] = read-out: E-selectin (Homo sapiens) (UniProt P16581); assay: BSK_LPS_Eselectin: BioMAP Diversity Plus: LPS Assay for Eselectin Biomarker Activity (AID 2283077); conditions: primary human HUVEC with PBMC; actives raise or lower the signal
Procedure, shortened: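 E-selectin ELISA on LPS-stimulated endothelial cell/PBMC co-cultures, read 24 h post-treatment; gains and losses fitted against DMSO. Parallel SRB staining (0.1% SRB after 10% TCA fixation, 560 nm) flags overt cytotoxicity.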

[15] = read-out: Interleukin-8 (IL8), CXCL8 (gene 3576); assay: BSK_LPS_IL8: BioMAP Diversity Plus: LPS Assay for Interleukin-8 (IL8) Biomarker Activity (AID 2283078); conditions: primary human HUVEC with PBMC; actives raise or lower the signal
Procedure, shortened: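 ELISA read-out of IL-8 after 24 h chemical treatment of LPS-activated endothelial/PBMC human primary co-cultures. Changes either up or down relative to DMSO; overt cytotoxicity checked by sulforhodamine B staining in parallel wells.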

[16] = BSK_LPS_SRB: Viability Assessment in the BioMAP Diversity Plus: LPS Assay (AID 2283079); conditions: primary human HUVEC with PBMC;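 further: total protein by sulforhodamine B absorbance as a cytotoxicity measure; measured one day after compound addition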
Procedure, shortened: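 SRB viability endpoint: cells fixed with 10% TCA, stained with 0.1% SRB, read at 560 nm, 24 h post-dose. HUVEC/PBMC co-culture; signal change in either direction scored relative to DMSO.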

[17] = read-out: Interleukin-1 alpha (IL1a), IL1A (gene 3552); assay: BSK_LPS_IL1a: BioMAP Diversity Plus: LPS Assay for Interleukin-1 alpha (IL1a) Biomarker Activity (AID 2283080); conditions: primary human HUVEC with PBMC; actives raise or lower the signal
Procedure, shortened: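 Readout is IL-1a level by ELISA, 24 h post-dose, fitted as gain or loss relative to DMSO. System: LPS-activated human primary co-culture of vascular endothelium and peripheral blood mononuclear cells, with parallel SRB total-protein cytotoxicity.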

[18] = read-out: Monocyte Chemoattractant Protein-1 (MCP1), CCL2 (gene 6347); assay: BSK_LPS_MCP1: BioMAP Diversity Plus: LPS Assay for Monocyte Chemoattractant Protein-1 (MCP1) Biomarker Activity (AID 2283081); conditions: primary human HUVEC with PBMC; actives raise or lower the signal
Procedure, shortened: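 Secreted MCP-1 read by ELISA at 24 h post-dosing in an LPS-activated co-culture of endothelial cells with peripheral blood mononuclear cells. Fits run in both directions, DMSO as baseline; parallel SRB staining tracks overt cytotoxicity.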

[19] = read-out: TIMP metallopeptidase inhibitor 2 (TIMP2), TIMP2 (gene 7077); assay: BSK_KF3CT_TIMP2: BioMAP Diversity Plus: KF3CT Assay for TIMP metallopeptidase inhibitor 2 (TIMP2) Biomarker Activity (AID 2283071); conditions: primary human keratinocytes with fibroblasts; actives raise or lower the signal
Procedure, shortened: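 Keratinocyte–fibroblast co-culture, 24 h exposure; TIMP-2 ELISA, DMSO-normalised bidirectional fit. Parallel SRB (0.1%, TCA-fixed, 560 nm) total-protein staining gauges cytotoxicity.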

Measured: AC50

Sequence of E-selectin (Homo sapiens) (P16581 whole entry, looked up): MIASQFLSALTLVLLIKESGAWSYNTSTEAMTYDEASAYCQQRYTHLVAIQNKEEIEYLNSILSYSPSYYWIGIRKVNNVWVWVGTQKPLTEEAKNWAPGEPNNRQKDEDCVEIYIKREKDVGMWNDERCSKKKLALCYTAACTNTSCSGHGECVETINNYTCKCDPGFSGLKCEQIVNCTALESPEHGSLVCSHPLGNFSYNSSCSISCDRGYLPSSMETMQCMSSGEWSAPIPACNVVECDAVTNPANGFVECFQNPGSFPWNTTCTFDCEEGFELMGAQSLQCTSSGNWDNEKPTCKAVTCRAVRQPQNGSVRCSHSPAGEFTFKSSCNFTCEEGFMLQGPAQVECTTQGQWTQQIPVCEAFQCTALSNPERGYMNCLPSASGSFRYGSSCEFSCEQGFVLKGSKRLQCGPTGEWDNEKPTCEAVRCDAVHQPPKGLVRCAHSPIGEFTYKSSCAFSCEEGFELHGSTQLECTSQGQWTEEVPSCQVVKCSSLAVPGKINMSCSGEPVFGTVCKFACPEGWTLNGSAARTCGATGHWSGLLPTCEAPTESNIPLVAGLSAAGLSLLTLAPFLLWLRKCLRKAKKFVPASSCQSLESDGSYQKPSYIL

OCC(O)CO
inactive: [1] | [2] | [3] | [4] | [5] | [6] | [7] | [8] | [9] | [10] | [11] | [12] | [13] | CD40, CD40 (gene 958) | [14] | [15] | [16] | [17] | [18]

CC(=O)OC1CC(C)OC(C)O1 (stereo not given)
active: [5] 0.523 µM
inactive: [1] | [2] | [3] | [4] | [6] | [7] | [8] | [19] | [10] | [11] | [12] | [13] | CD40, CD40 (gene 958) | [14] | [15] | [16] | [17] | [18]

CSc1ccc(Oc2ccc(S(N)(=O)=O)cc2CN(C)C)cc1C
inactive: [1] | [2] | [3] | [4] | [5] | [6] | [7] | [8] | [9] | [10] | [11] | [12] | [13] | CD40, CD40 (gene 958) | [14] | [15] | [16] | [17] | [18]

CC1(C)C(=O)NC(=O)N1CO
inactive: [1] | [2] | [3] | [4] | [5] | [6] | [7] | [8] | [19] | [10] | [11] | [12] | [13] | CD40, CD40 (gene 958) | [14] | [15] | [16] | [17] | [18]

Cc1ccc(-c2cc(C(F)(F)F)nn2-c2ccc(S(N)(=O)=O)cc2)cc1
inactive: [1] | [2] | [3] | [4] | [5] | [6] | [7] | [8] | [19] | [10] | [11] | [12] | [13]
active: CD40, CD40 (gene 958) 26.6 µM | [14] 30.9 µM | [15] 35.6 µM | [16] 29.2 µM | [17] 30.5 µM

CN(C)CCCN(C)CCCN(C)C
inactive: [1] | [2] | [3] | [4] | [5] | [6] | [7] | [8] | [9] | [10] | [11] | [12] | [13] | [14] | [15] | [16] | [17] | [18]

CCCCCCC(CCCCCCCCCCC(=O)OCC(COC(C)=O)OC(C)=O)OC(C)=O (stereo not given)
active: [5] 0.818 µM
inactive: [1] | [2] | [3] | [4] | [6] | [7] | [8] | [9] | [10] | [11] | [12] | [13] | CD40, CD40 (gene 958) | [14] | [15] | [16] | [17] | [18]

CC(COCC(C)OC(=O)c1ccccc1)OC(=O)c1ccccc1 (stereo not given)
inactive: [1] | [2] | [3] | [4] | [5] | [6] | [7] | [8] | [19] | [10] | [11] | [12] | [13] | CD40, CD40 (gene 958) | [14] | [15] | [16] | [17] | [18]
